According to PubChem BioAssay:

Legend:
Assay in all cases: Peg3 promoter luciferase inhibitors, potency, dose response, cell-based, HeLa, CREF/GAPDH counter-screen panel (AID 624167)
[1] = target: PEG-3 (UniProt Q6IN02); conditions: CREF/GAPDH counter-screens; HeLa PEG-Prom luciferase reporter, overnight, run 1, dose range 1, at 100 µM (top of the series) unless noted
[2] = target: PEG-3 (UniProt Q6IN02); conditions: CREF/GAPDH counter-screens; HeLa PEG-Prom luciferase reporter, overnight, run 2, dose range 1, at 100 µM (top of the series) unless noted
[3] = system: Rat fibroblasts (CREF); conditions: CREF/GAPDH counter-screens; run 1, dose range 1, at 100 µM (top of the series)
[4] = system: Rat fibroblasts (CREF); conditions: CREF/GAPDH counter-screens; run 2, dose range 1, at 100 µM (top of the series)

PEG-3, sequence (Q6IN02 whole entry, looked up): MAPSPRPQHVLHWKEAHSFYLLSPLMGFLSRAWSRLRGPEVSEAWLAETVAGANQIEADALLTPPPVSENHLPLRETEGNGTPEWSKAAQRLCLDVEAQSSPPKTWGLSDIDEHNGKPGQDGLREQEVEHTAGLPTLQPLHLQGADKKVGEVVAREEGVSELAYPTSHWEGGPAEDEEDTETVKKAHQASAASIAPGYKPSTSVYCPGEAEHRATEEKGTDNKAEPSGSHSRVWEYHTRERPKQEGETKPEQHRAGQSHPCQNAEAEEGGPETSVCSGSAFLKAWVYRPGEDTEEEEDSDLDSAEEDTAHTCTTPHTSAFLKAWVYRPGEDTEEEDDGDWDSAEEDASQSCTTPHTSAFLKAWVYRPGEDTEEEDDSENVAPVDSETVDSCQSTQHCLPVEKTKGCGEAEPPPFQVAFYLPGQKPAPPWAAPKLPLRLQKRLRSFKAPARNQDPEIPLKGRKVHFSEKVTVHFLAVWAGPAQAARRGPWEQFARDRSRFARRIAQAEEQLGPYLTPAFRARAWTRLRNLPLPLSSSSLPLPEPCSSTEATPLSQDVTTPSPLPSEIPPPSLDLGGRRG

Structure (SMILES) | inhibition [1] | inhibition [2] | inhibition [3] | inhibition [4]
O=S(=O)(N[C@H]1C[C@@H](NS(=O)(=O)OCC(Cl)(Cl)Cl)C2CCCCC21)OCC(Cl)(Cl)Cl (stereo partly specified) | 99.2% | 101% | – | –
CC(C)n1cc(CN2CCC(C(=O)Nc3cccc(-c4cccc(Cl)c4)c3)CC2)cn1 | 99.3% | 101% | – | –
CCOC(=O)/C(=C\c1ccccc1)C(=O)CCN1CCOCC1 | 102% | 102% | – | –
CC(=O)c1ccc(Nc2cc(C)nc3ccc(C)cc23)cc1 | 99.2% | 102% | – | –
CCCCCCCn1c(=N)n(CC(O)c2ccco2)c2ccccc21 (stereo unspecified) | 101% | 99.1% | – | –
CCCCCCOc1ccc(/C(C)=N/NC2=NCCN2)cc1 | 101% | 101% | – | –
COc1ccc(C2c3ccc4ccccc4c3Oc3ncn(CCO)c(=N)c32)cc1OC (stereo unspecified) | 99.1% | 101% | – | –
CN(C)CCNc1ncnc2c1sc1nc(N3CCOCC3)c3c(c12)CC(C)(C)SC3 | 98% | 101% | – | –
CCOC(=O)CN(C(=O)CSc1nnc2c(n1)[nH]c1ccc(F)cc12)c1ccccc1 | 99.9% | 99.2% | – | –
N=c1n(CCN2CCCC2)c2ccccc2n1CC(O)c1ccc(Cl)c(Cl)c1 (stereo unspecified) | 99.3% | 101% | – | –
O=C(C=Cc1ccccn1)c1ccccc1 | 101% | 101% | – | –
Cc1ccc2nc(N(CCCN(C)C)C(=O)c3ccc4c(c3)CCCC4)sc2c1 | 99.5% | 101% | – | –
Oc1ccc(C23CCCC2C2(CCCC2)c2ccc(O)cc2O3)c(O)c1 (stereo unspecified) | 99.4% | 95.5% | – | –
COc1cccc(NC(=O)CN(C)C(=O)c2cccnc2Nc2cccc(C(F)(F)F)c2)c1 | 102% | 102% | – | –
COc1cc(-c2cc(C(=O)Nc3cc(S(=O)(=O)N4CCOCC4)ccc3C)c3ccccc3n2)cc(OC)c1OC | 55.1% | 61.8% | – | –
c1ccc(CN2CCC(Nc3nc(-c4cccnc4)nc4ccccc34)CC2)cc1 | 102% | 94.1% | – | –
O=c1c2c3c(sc2nc(N2CCNCC2)n1CCc1ccccc1)CCCCC3 | 102% | 101% | – | –
COc1ccccc1NC(=O)c1cc(-c2cc(OC)c(OC)c(OC)c2)nc2ccccc12 | 47.9% | 50.1% [run 2, dose range 1, at 50 µM] | – | –
NC(=O)C1CCN(C2=C(Cl)C(=O)c3ccccc3C2=O)CC1 | 100% | 97.8% | – | –
COCOCCn1cc(CN2CCS(=O)(=O)N(Cc3ccc(-c4ccc(Cl)c(Cl)c4)cc3)C(C(C)C)C2=O)nn1 (stereo unspecified) | 92.6% | 97.8% | – | –
COc1ccc(CC(=O)N(Cc2ccccc2)c2ccccc2)cc1S(=O)(=O)N1CCOCC1 | 82.4% | 91.1% | – | –
Cc1ccc(C2=NC(=O)/C(=C/c3cc(O)c(O)c(Br)c3)S2)cc1 | 88.6% | 79.4% | – | –
COc1ccc(C23CC4CC(CC(C4)C2)C3)cc1C(=O)NCCN(C)C | 101% | 102% | – | –
Cc1cc2c(c(/C=C/C(=O)c3ccccc3)c1)OC1(C=C2)Oc2ccccc2C(=O)N1C (stereo unspecified) | 102% | 101% | – | –
COc1ccc(-c2nc(NC(=O)c3n[nH]c(=O)c4ccccc34)sc2C)cc1 | 14% | 30.7% | – | –
COC(=O)c1cc(=O)n(Cc2ccco2)c(=Nc2ccc(F)cc2)s1 | 102% | 102% | – | –
CCCN1C/C(=C/c2cccc([N+](=O)[O-])c2)C(=O)/C(=C/c2cccc([N+](=O)[O-])c2)C1 | 26.2% | 30.1% | – | –

Structure (SMILES) | inhibition [1] | inhibition [2] | inhibition [3] | inhibition [4]
CCOC(=O)C1=C(COCCN)NC(C)=C(C(=O)OC)C1c1ccccc1Cl (stereo unspecified) | 98.7% | 100% | – | –
CC(=O)Nc1cccc(-c2ccnc3c2CC(C)(C(=O)Nc2cccc(OC(F)(F)F)c2)O3)c1 (stereo unspecified) | 68.6% | 77.1% | – | –
CC(=O)Nc1cccc(-c2cc(NC=O)c3ncc(-c4ccc(C(C)=O)cc4)n3c2)c1 | 12.8% | 31.9% | – | –
COc1ccc(CNCCC(c2ccccc2)c2ccc(OC(C)C)cc2)cc1OC (stereo unspecified) | 101% | 102% | – | –
COc1ccc(-c2cc(C(=O)N(C)Cc3cccc(OC)c3OC)c3ccccc3n2)cc1OC | 72.4% | 74.7% | – | –
Cc1ccc2cc3c(N)c4c(C)ccc(C)c4nc3nc2c1 | 94.6% | 93.7% | – | –
CCN(Cc1ccccc1)S(=O)(=O)c1ccc(C(=O)N(CCCN(C)C)c2nc3cc4c(cc3s2)OCO4)cc1 | 102% | 101% | – | –
O=C(/C=C/c1cc(Br)ccc1O)c1ccco1 | 102% | 101% | – | –
O=S(=O)(/N=C(/Sc1ccccc1)c1ccccc1)c1ccccc1 | 102% | 101% | – | –
CCOC(=O)c1c(NC(C)=O)sc2c(OCC(O)CN(CC)CC)c(Br)ccc12 (stereo unspecified) | 102% | 98.6% | – | –
CN(C)C(=O)c1cccc(-c2cnc3c(NC=O)cc(-c4cccc(C(F)(F)F)c4)cn23)c1 | 89.1% | 93.6% | – | –
Cc1nc(N2CCN(c3ccccn3)CC2)c2c(C)c(C(=O)Nc3ccccc3F)sc2n1 | 53.1% | 34.9% | – | –
COc1ccc(/C=C/C(=O)c2ccc3c(c2)OCCO3)cc1[N+](=O)[O-] | 97.9% | 99% | – | –
CC(C)CC(N)c1csc(NC(=O)Nc2ccccc2C(C)C)n1 (stereo unspecified) | 99% | 101% | – | –
c1cncc(-c2nc(NCC3COc4ccccc4O3)c3ccccc3n2)c1 (stereo unspecified) | 101% | 99.8% | – | –
CC(C)(C)c1ccc(OCCCNCc2ccccc2)cc1 | 99.8% | 98% | – | –
CC(C)CC(NS(=O)(=O)OCC(Cl)(Cl)Cl)c1ccccc1 (stereo unspecified) | 97.2% | 99.4% | – | –
C[C@@H](NCCCn1cnc2c(OCc3ccccc3)ncnc21)c1cccc2ccccc12 | 94.9% | 101% | – | –
COc1ccccc1N1CCN(C(=O)c2sc3ncnc(N4CCN(c5ccccn5)CC4)c3c2C)CC1 | 88.3% | 93.5% | – | –
COc1ccc(NC(=O)N(C)[C@H]2C[C@H]3c4[nH]c5ccc(-c6cccc(C)c6)cc5c4CCN3C[C@H]2[C@H](C)O)cc1 | 98.4% | 97.1% | – | –
CCOC(=O)c1ccc2ncc(C(=O)OCC)c(NCCN(C)C)c2c1 | 73% | 77.3% | – | –
COc1cc2ccccc2cc1C(=O)N(CCN(C)C)c1nc2c(OC)ccc(OC)c2s1 | 98.2% | 101% | – | –
CCN1CCN(c2ncc(C(=O)Nc3cc(Cl)ccc3OC)c3ccccc23)CC1 | 100% | 98.7% | – | –
Cc1nc2c(OCc3ccc(OC(F)F)cc3)cccn2c1N(C)C(=O)CCC1CCCC1 | 95.4% | 99.7% | – | –
NS(=O)(=O)c1ccc(CCNc2nn3c(-c4ccc(F)c(Cl)c4)cnc3s2)cc1 | 66.9% | 74.3% | 28.6% | 14.8%
O=C(C(=O)N(Cc1ccccc1)Cc1ccccc1)c1c(-c2ccccc2)[nH]c2ccccc12 | 20.8% | 46.6% | – | –
COc1cc(C(=O)N/N=C(\c2ccccc2)c2ccccn2)cc(OC)c1OC | 72.6% | 74.9% | 72.1% | 63.3%

Structure (SMILES) | inhibition [1] | inhibition [2] | inhibition [3] | inhibition [4]
CCOc1cccc2sc(N(CCCN(C)C)C(=O)c3ccc(S(=O)(=O)N(CC)Cc4ccccc4)cc3)nc12 | 102% | 101% | – | –
CC1(C(=O)NCc2cccc3ccccc23)CCN1C(=O)Cc1ccc(-c2ccccc2)cc1 (stereo unspecified) | 52.6% | 43.6% | – | –
CN1CCC(N(C)C(=O)/C=C/c2cn(-c3ccccc3)nc2-c2cccs2)CC1 | 102% | 102% | – | –
c1ccc(CCNc2nc(-c3ccncc3)nc3ccccc23)cc1 | 52.1% | 47.8% | – | –
CC(=O)Nc1cccc(NC(=O)c2cc(-c3cccnc3)nc3ccc(Cl)cc23)c1 | 87.9% | 97.3% | – | –
O=c1cc2oc3cc(O)c(O)cc3c(-c3ccccc3[N+](=O)[O-])c-2cc1O | 93.5% | 99.6% | – | –
CC1(C)C(=O)C=CC(=O)C(C)(C)C(=O)C=CC(=O)C(C)(C)C2=CC=C(O2)C(C)(C)C(=O)C=CC1=O | 102% | 98.9% | – | –
CCc1ccc(O)c(CNCCNCc2cc(CC)ccc2O)c1 | 102% | 101% | – | –
COc1ccc(-c2nc3c(C(=O)NCCN(C)C)cccc3c3ccccc23)cc1 | 102% | 99.5% | – | –
O=[N+]([O-])c1nn(-c2ccc3c(c2)OCCO3)n(O)c1=Nc1ccc(Cl)cc1 | 48.4% | 73.7% | 13.6% | 8.03%
CCC(=O)NC(c1cccs1)c1cc(Cl)c2cccnc2c1O (stereo unspecified) | 100% | 99.5% | 38.2% | 97.6%
COc1ccc(-c2sc3ccccc3c2-c2ccc(OCCN3CCCCC3)cc2)cc1 | 99.5% | 100% | – | –
O=[N+]([O-])c1ccc(S(=O)(=O)c2ccccc2)nc1 | 99.3% | 101% | 99.3% | 98.6%
O=c1c2ccccc2sc2nc(CCl)nn12 | 102% | 102% | -2.66% | 33.8%
O=c1oc2ccccc2cc1-c1cn2ccccc2n1 | 92.7% | 94.2% | 94.6% | 93.7%
COc1ccc2c(c1OC)C(=O)N1c3ccccc3C(=O)N(c3ccccc3F)C21 (stereo unspecified) | 62.8% | 68.7% | – | –
CN(C)CCCN1c2ccccc2Sc2ccc3ccccc3c21 | 94.6% | 98.6% | – | –
CCOc1ccc(NC(=O)Nc2cccc(C(=O)O)c2)cc1 | 98% | 94.6% | 91.9% | 94.1%
CCc1ccc(/C=C2\SC(=S)N(CCCC(=O)Nc3cc(C)on3)C2=O)cc1 | 80% | 87.3% | 29.1% | 27.4%
C=CCN=C1NN=C(c2cc(C)n(CC=C)c2C)CS1 | 93.6% | 97.6% | – | –
C(=N\Nc1ccc2ccccc2n1)/c1ccc2c(c1)OCCO2 | 98.4% | 96.2% | 53.6% | 101%
CCCS(=O)(=O)c1cnc(C2COc3ccccc3O2)nc1N (stereo unspecified) | 96.2% | 94.6% | 89.5% | 87.6%
O=C1C=CC(=O)N1c1ccc(-c2nc3ccccc3o2)cc1 | 99.3% | 101% | 101% | 100%
O=c1cnnc(N/N=C/c2ccccn2)[nH]1 | 66.3% | 58.7% | 49.4% | 51.1%
Cc1cc(C2=NNC(=NC3CC3)SC2)c(C)n1-c1ccccc1F | 98% | 102% | 96.9% | 97.5%
